Where “and” joins values, the source holds several entries; their conditions need not be identical. Equal values may be shown once. Calls of active or inactive are those of the source. Cut-off read from the data, not from the text of the source, unless noted: active = inhibition above about 80%; inactive = the rest.
Key:
[1] = liver-stage malaria parasite load reduction – cell-based, known kinase inhibitor set, luminescence, hepatoma host viability (AID 624392; call rule not given here;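 note: infected cells incubated roughly two days before readout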); settings: Plasmodium liver stage in hepatoma cells, luciferase luminescence, concentration not given here; liver cell % of control: measured here: host liver cell viability; parasite % of control: stronger effect = lower value
[2] = biological target: Mitogen-activated protein kinase 7 (Homo sapiens) (UniProt Q13164); experiment: Gal4-ERK5 driven luciferase induction – cell-based, HTS, primary screen (AID 1508626;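 active = luciferase signal above three times the same-plate solvent-only control wells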;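 note: luciferase driven by Gal4-ERK5 fusion binding five Gal4 sites before minimal TATA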); settings: HeLa Gal4-ERK5 transactivation, 18 h, at 5 µM, stronger effect = higher value
Chain of Mitogen-activated protein kinase 7 (Homo sapiens) (Q13164 whole entry, looked up, the tested form may be a part): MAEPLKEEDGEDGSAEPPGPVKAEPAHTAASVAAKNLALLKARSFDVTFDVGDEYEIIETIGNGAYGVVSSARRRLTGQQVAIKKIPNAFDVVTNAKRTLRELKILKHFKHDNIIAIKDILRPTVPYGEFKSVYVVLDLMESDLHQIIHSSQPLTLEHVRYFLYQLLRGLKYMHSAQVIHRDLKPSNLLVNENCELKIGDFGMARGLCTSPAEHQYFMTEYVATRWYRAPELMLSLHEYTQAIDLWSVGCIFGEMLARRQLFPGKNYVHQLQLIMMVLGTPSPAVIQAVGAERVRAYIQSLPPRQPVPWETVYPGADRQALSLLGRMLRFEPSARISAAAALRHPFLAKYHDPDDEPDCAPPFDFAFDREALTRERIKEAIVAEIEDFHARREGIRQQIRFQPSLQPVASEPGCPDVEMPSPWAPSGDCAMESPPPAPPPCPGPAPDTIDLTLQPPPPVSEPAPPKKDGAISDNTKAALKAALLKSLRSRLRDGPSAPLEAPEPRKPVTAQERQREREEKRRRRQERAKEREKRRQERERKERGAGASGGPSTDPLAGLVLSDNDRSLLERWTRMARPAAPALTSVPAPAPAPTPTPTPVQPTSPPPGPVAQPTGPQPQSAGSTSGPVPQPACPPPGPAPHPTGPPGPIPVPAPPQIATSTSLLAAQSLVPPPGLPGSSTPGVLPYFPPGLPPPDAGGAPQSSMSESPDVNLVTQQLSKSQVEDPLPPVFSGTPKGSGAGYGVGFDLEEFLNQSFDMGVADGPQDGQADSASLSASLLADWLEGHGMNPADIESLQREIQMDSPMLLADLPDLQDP

[3] = galactose survival enhancers in mitochondrial complex I cybrids – cell-based, galactose medium, ATP luminescence, primary screen (AID 1645843;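 active = z-score of at least 1.8 in each of two replicates, scored against plate mean and spread of sample wells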;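 note: positive z means more ATP and so rescue of galactose-driven cybrid death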); settings: complex I mutant cybrid cells, 72 h, stronger effect = higher value
[4] = biological target: NAD(+) hydrolase SARM1 (Homo sapiens) (UniProt Q6SZW1); experiment: blocking NAD cleavage by SARM1 SAM-TIR – cell lysate, NAD-Glo luminescence (AID 1508614;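 active = compound whose remaining NAD level is above about 45 nM, limit read from the data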;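 note: higher remaining NAD means stronger inhibition of SARM1 NADase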); settings: SAM-TIR HEK293T lysate NADase, at 1 µM, stronger effect = higher value
Chain of NAD(+) hydrolase SARM1 (Homo sapiens) (Q6SZW1 whole entry, looked up): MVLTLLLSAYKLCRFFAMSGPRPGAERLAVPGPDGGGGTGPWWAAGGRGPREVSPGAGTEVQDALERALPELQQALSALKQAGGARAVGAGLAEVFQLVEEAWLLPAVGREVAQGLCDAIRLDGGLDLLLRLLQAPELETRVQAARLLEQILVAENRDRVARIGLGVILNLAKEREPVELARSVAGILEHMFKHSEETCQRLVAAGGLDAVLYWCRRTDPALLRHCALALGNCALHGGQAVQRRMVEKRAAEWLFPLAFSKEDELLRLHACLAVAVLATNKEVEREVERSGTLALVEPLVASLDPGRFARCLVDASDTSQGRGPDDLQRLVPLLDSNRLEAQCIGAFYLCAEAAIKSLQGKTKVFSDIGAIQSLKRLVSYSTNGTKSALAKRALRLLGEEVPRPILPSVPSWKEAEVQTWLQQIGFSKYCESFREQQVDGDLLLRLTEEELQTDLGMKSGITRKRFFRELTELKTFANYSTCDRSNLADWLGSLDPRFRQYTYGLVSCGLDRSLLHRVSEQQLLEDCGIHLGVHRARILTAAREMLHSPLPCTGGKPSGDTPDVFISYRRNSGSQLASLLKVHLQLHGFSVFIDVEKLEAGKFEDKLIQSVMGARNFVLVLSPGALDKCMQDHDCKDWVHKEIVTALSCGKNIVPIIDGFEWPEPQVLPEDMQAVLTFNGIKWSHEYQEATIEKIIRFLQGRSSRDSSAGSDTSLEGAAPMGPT

[5] = growth inhibition, single agents and combos, LFS_MB_1R, cell-based, cisplatin or BGB combos, synergistic combos for chromothripsis tumors (AID 1671452); settings: LFS_MB_1R medulloblastoma cells, stronger effect = higher value;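 note: cells exposed for 96 hours before readout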
[6] = growth inhibition, single agents and combos, CRL2098, cell-based, BGB or cisplatin IC20 combos, synergistic combos for chromothripsis tumors (AID 1671454); settings: CRL2098 osteosarcoma cells, drug combinations, stronger effect = higher value;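 note: cells exposed for 96 h before readout; 0% = vehicle DMSO and 100% = killing by high DMSO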
[7] = growth inhibition, single agents and combos, HD-MB03, cell-based, BGB or cisplatin IC20 combos, synergistic combos for chromothripsis tumors (AID 1671455; in the data active = inhibition above about 83%;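 note: 0% = vehicle DMSO and 100% = high DMSO as cytotoxic control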); settings: HD-MB03 medulloblastoma cells, stronger effect = higher value
[8] = growth inhibition, single agents and combos, UWB1.289, cell-based, BGB or cisplatin combos, synergistic combos for chromothripsis tumors (AID 1671456); settings: UWB1.289 ovarian carcinoma cells, stronger effect = higher value;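 note: cells exposed to compound for four days; 0% = vehicle DMSO and 100% = killing by high DMSO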
[9] = growth inhibition, single agents and combos, LFS_MB_2R, cell-based, cisplatin combos, synergistic combos for chromothripsis tumors (AID 1671457); settings: LFS_MB_2R medulloblastoma cells, stronger effect = higher value;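 note: cells exposed to compound for four days before readout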
[10] = UWB1.289_BRCA1 ovarian cancer growth, cell-based, BGB or cisplatin combinations (AID 1671459); settings: UWB1.289 BRCA1 ovarian carcinoma, drug combinations, stronger effect = higher value
[11] = drug combination toxicity in non-malignant astrocytes – cell-based, BGB or cisplatin IC20 combos, cytotoxicity control for chromothriptic childhood tumor combination screen (AID 1671460); settings: Human astrocytes, viability inhibition, drug combinations, at 0.5 µM, stronger effect = higher value;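 note: cells exposed to compounds for 96 hours before viability readout; 0% = vehicle and 100% = killing control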
[12] = CRL1545 cell growth, single agent and combined, cisplatin and BGB IC20 combos (AID 1671464); settings: CRL1545 osteosarcoma cells, stronger effect = higher value;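 note: cells exposed to compound for 96 hours before readout; 0% = vehicle DMSO and 100% = high DMSO killing control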
[13] = chitosan synthesis blockers in C. neoformans – flow cytometry, Cibacron Brilliant Red staining (AID 1347148; call rule not given here;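 note: compound exposure lasted three days at 37 degrees C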); settings: Cryptococcus neoformans chitosan, stronger effect = lower value; at 10 µM unless noted
[14] = compounds altering circadian rhythm period length – cell-based, LOPAC library, luminescence reporter (AID 2774; call rule not given here;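 note: values are relative to mean of DMSO wells on each plate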); settings: circadian reporter cells, at 7 µM, actives lie on both sides
[15] = compounds altering viability of human ES cells (AID 493140; call rule not given here;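 note: cells exposed to compounds for four days before counting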); settings: human embryonic stem cell survival screen; stronger effect = higher value
[16] = P. berghei load reduction in hepatocytes – cell-based, HepG2, luciferase luminescence, HepG2 viability, primary screen (AID 624349; in the data active = parasite load remaining mostly below about 12%, no sharp cut-off; inactive = mostly above about 10%;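 note: 100% = mean of DMSO negative control wells on the same plate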); settings: P. berghei liver stage in HepG2, luciferase luminescence, concentration not given here; parasite load remaining: stronger effect = lower value; viability: measured here: HepG2 viability without parasites
[17] = test system: Hepatitis C virus NS3 helicase; experiment: blockers of NS3h binding to ssDNA – biochemical, fluorescence polarization, LOPAC1280 library, primary screen (AID 687035; in the data active = inhibition above about 37%); settings: Purified HCV NS3 helicase, Cy5-dT15 ssDNA binding fluorescence polarization; stronger effect = higher value; concentration not given here
[18] = compounds altering Cy5-DNA-NS3h complex signal – biochemical, LOPAC1280, artefact control for HCV NS3 helicase inhibitor project (AID 687037; call rule not given here); settings: Cy5-DNA-NS3h complex fluorescence interference counterscreen
[19] = blockers of cellular phospholipid synthesis – cell-based, LOPAC library, screen 4, primary screen (AID 1347384; call rule not given here); settings: animal cells, phospholipid biosynthesis inhibition screen; at 10 µM
[20] = measured here: combination with BGB IC40, at 0.05 µM
[21] = measured here: combination with cisplatin, at 0.5 µM
[22] = measured here: combination with cisplatin, at 5 µM
[23] = measured here: combination with BGB at IC20, at 0.5 µM
[24] = measured here: combination with cisplatin at IC20, at 0.5 µM
[25] = measured here: combo with BGB at IC20, at 0.5 µM
[26] = measured here: combo with cisplatin at IC20, at 0.5 µM
[27] = measured here: inhibition with BGB combination, at 0.05 µM
[28] = measured here: inhibition with cisplatin combination, at 0.05 µM
[29] = BGB combination, concentration series, at 5 µM
[30] = cisplatin combination, concentration series, at 5 µM
[31] = measured here: combo with BGB IC20
[32] = measured here: combo with cisplatin IC20
[33] = measured here: with BGB IC20 combination, at 0.5 µM
[34] = measured here: with cisplatin IC20 combination, at 0.5 µM

With `OCCn1cc(-c2cnc3nnn(Cc4ccc5ncccc5c4)c3n2)cn1` the liver cell % of control [1] was 97.5% and 96.9% and 96.4% and the parasite % of control [1] was 74.3% (inactive) and 94.9% (inactive) and 55.7% (inactive).
In the case of `C[C@H]1[C@H](C)CC[C@]2(C(=O)O)CC[C@]3(C)C(=CC[C@@H]4[C@@]5(C)C[C@@H](O)[C@H](O)[C@@](C)(CO)[C@@H]5CC[C@]43C)[C@H]12`, the luciferase signal [2] is reported as 36 AU (inactive).
For `O=C(O)CCCc1c[nH]c2ccccc12`, the z-score [3] was 1.11 (inactive).
For `CN(C)CC(C)(C)CNc1nn2c(-c3ccccc3)nnc2cc1C1CCC1`, the liver cell % of control [1] was 58.5% and 89.5% and 101% and the parasite % of control [1] was 54.4% (inactive) and 60.7% (inactive) and 52.9% (inactive).
In the case of `CO[C@H]1/C=C/O[C@@]2(C)Oc3c(C)c(O)c4c(O)c(c5c(nc6cc(C)ccn65)c4c3C2=O)NC(=O)/C(C)=C\C=C\[C@H](C)[C@H](O)[C@@H](C)[C@@H](O)[C@@H](C)[C@H](OC(C)=O)[C@@H]1C`, the remaining NAD [4] is reported as 10 nM (inactive) and the luciferase signal [2] is reported as 32 AU (inactive).
In the case of `O=C(c1cc(Cc2n[nH]c(=O)c3ccccc23)ccc1F)N1CCN(C(=O)C2CC2)CC1`, the inhibition ([5]; at 0.5 µM) is reported as 0.5% (inactive) and -18.6% (inactive), the inhibition [5, 20] is reported as 4.09% and -28.6% and the inhibition [5, 21] is reported as -5.89% and -28.2%. The inhibition [5, 22] was 10.2% and -13.4%, the inhibition ([6]; at 0.5 µM) was -22.2% (inactive) and -52% (inactive) and the inhibition [6, 23] was -38.6% and -22.3%. The inhibition [6, 24] was 8.08% and -53.7%, the inhibition ([7]; at 0.5 µM) was 0.63% (inactive) and 3.05% (inactive) and the inhibition [7, 25] was -2.67% and 1.02%. The inhibition [7, 26] was 5.32% and 12.9%, the inhibition ([8]; at 0.5 µM) was 3.95% (inactive) and -1.88% (inactive) and the inhibition [8, 27] was -15.9% and -18%. The inhibition [8, 28] was -0.831% and -12.7%, the inhibition ([9]; at 0.5 µM) was -13.1% (inactive) and -23.1% (inactive) and the inhibition [9, 21] was -6.19% and -20.5%. For the same molecule, the inhibition [9, 22] was -14.1% and -19.5%, the inhibition [10, 29] was 15.2% and -17.7% and the inhibition ([10]; at 0.5 µM) was 3.2% (inactive) and -8.35% (inactive). For the same molecule, the inhibition [10, 30] was 8.98% and -4%, the inhibition [11] was 4.09% (inactive) and -6.96% (inactive) and the inhibition [11, 31] was 0.597% and -11.9%. The inhibition [11, 32] was 7.1% and 3.7%, the inhibition ([12]; at 0.5 µM) was 11% (inactive) and 18.2% (inactive) and the inhibition [12, 33] was 2.64% and 8.45%. For the same molecule, the inhibition [12, 34] was 15.2% and 23.1%, the inhibition ([12]; single agent, at 0.05 µM) was 8.77% and 29.2% and the inhibition ([12]; single agent, at 5 µM) was 44.7% and 52.9%.
In the case of `Cc1ccc2c(c1)C(=O)[C@]1(O)CCN(c3ccccc3)C1=N2`, the fold fluorescence [13] is reported as 7.57 [at 171 µM] (inactive).
For `O=c1c(O)c(-c2cc(O)c(O)c(O)c2)oc2cc(O)cc(O)c12`, the period change [14] was -0.075 h (inactive), the survival [15] was 2.42 (inactive) and the parasite load remaining [16] was 81.9% (inactive) and 74.4% (inactive). The viability [16] was 106% and 74.8%, the inhibition [17] was 8% (inactive) and the fluorescence ratio (interference) [18] was 1 (inactive). For the same molecule, the outcome [19] was “inactive” and the z-score [3] was -1.22 (inactive).
For `Cc1cccc(-c2[nH]c(C(C)(C)C)nc2-c2ccc3nccnc3c2)n1`, the inhibition [17] was -3% (inactive), the fluorescence ratio (interference) [18] was 1 (inactive) and the outcome [19] was “inactive”. For the same molecule, the z-score [3] was -1.01 (inactive).
For `Cc1cccc(-c2[nH]c(C(C)(C)C)nc2-c2ccc3c(c2)OCO3)n1`, the parasite load remaining [16] was 33.2% (inactive) and the viability [16] was 61.8%.
With `C[C@@H]1CN(CC(=O)Nc2ccc3c(c2)Cc2cccc(-c4cc(=O)cc(N5CCOCC5)o4)c2S3)C[C@H](C)O1` the inhibition ([5]; at 0.5 µM) was -8.44% (inactive) and -21% (inactive), the inhibition [5, 20] was 3.35% and -5.52% and the inhibition [5, 21] was -14.6% and -41.1%. The inhibition [5, 22] was -56% and -92.8%, the inhibition ([6]; at 0.5 µM) was -44.4% (inactive) and -42.5% (inactive) and the inhibition [6, 23] was -21.5% and -30.1%. The inhibition [6, 24] was -75.7% and -79.9%, the inhibition ([7]; at 0.5 µM) was -12% (inactive) and -9.56% (inactive) and the inhibition [7, 25] was -14.5% and -20%. The inhibition [7, 26] was -16.9% and 0.275%, the inhibition ([8]; at 0.5 µM) was -15.2% (inactive) and 1.44% (inactive) and the inhibition [8, 27] was -5.12% and -6.06%. The inhibition [8, 28] was -21.5% and 20.1%, the inhibition ([9]; at 0.5 µM) was -9.09% (inactive) and -22.8% (inactive) and the inhibition [9, 21] was -17.7% and -28.5%. For the same molecule, the inhibition [9, 22] was 7.16% and -9%, the inhibition [10, 29] was -11.5% and 19.3% and the inhibition ([10]; at 0.5 µM) was -16.3% (inactive) and -2.61% (inactive). The inhibition [10, 30] was -2.71% and 10.4%, the inhibition [11] was -26.1% (inactive) and -28.5% (inactive) and the inhibition [11, 31] was -42.3% and -37.5%. The inhibition [11, 32] was -29% and -44.1%, the inhibition ([12]; at 0.5 µM) was 5.04% (inactive) and -9.72% (inactive) and the inhibition [12, 33] was 22% and -3.16%. For the same molecule, the inhibition [12, 34] was -5.11% and -14.8%, the inhibition ([12]; single agent, at 0.05 µM) was 7.16% and -18.1% and the inhibition ([12]; single agent, at 5 µM) was -20.2% and -4.99%.
